Columns and labels:
Assay in all cases: DAPPL (digital affinity profiling via proximity ligation, sequencing); 10 mM Tris-HCl pH 7.5, 50 mM NaCl, 1 mM DTT, 4% glycerol, room temperature, 30 min; GST-TFs on glutathione beads, 16-mer random dsDNA library, 0.1% formaldehyde crosslink after washing; high values mean tight binding
FLI1 = target: T1, FLI1 (Homo sapiens, UniProt Q01543 1-452); settings: protein: recombinant; tags: N-terminal GST; dsDNA, one strand shown
T1 sequence: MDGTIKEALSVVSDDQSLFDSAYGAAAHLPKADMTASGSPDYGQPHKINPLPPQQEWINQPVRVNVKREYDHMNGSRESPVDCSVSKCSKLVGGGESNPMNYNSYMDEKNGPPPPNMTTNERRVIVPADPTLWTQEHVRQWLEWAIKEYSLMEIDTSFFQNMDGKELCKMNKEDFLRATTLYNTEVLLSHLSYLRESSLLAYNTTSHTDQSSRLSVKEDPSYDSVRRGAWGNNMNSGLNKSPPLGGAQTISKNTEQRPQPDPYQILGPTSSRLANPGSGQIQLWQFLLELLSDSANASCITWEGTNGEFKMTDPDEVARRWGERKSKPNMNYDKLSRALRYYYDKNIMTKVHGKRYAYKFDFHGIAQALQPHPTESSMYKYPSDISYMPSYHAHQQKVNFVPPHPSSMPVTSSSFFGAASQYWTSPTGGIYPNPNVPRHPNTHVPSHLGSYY
Procedure, shortened: (§1)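 The binding signal reported is, for every hexamer, its read frequency for a factor over its read frequency for the tag-only sample. Reads came from pools of yeast-expressed, GST-fused human transcription factors on glutathione beads, barcoded with DNA and mixed with that sample, which were incubated with 200 nmole of a random double-stranded 16-mer DNA library in Tris/NaCl/DTT/glycerol buffer at room temperature for 30 min. After washing, the pools were crosslinked with 0.1% formaldehyde, proximity-ligated with BsaI/T4 ligase for 1 h at 37 °C, PCR-amplified and sequenced on an Illumina NextSeq500.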

ELK1 = target: T2, ELK1 (Homo sapiens, UniProt P19419 1-428); settings: protein: recombinant; tags: N-terminal GST; dsDNA, one strand shown
T2 sequence: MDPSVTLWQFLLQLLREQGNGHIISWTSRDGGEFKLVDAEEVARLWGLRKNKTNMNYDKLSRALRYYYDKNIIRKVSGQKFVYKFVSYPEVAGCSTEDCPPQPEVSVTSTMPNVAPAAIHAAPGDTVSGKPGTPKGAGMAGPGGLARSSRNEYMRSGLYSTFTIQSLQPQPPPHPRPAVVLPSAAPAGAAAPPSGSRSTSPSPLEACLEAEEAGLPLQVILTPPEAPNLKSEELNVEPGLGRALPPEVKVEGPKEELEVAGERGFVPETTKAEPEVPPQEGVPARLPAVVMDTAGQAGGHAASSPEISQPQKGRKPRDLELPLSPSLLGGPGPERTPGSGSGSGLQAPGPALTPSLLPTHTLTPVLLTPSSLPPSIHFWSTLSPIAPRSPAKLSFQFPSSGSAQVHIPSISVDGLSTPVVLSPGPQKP
Procedure, shortened: as §1

GABPA = target: T3, GABPA (Homo sapiens, UniProt Q06546 1-454); settings: protein: recombinant; tags: N-terminal GST; dsDNA, one strand shown
T3 sequence: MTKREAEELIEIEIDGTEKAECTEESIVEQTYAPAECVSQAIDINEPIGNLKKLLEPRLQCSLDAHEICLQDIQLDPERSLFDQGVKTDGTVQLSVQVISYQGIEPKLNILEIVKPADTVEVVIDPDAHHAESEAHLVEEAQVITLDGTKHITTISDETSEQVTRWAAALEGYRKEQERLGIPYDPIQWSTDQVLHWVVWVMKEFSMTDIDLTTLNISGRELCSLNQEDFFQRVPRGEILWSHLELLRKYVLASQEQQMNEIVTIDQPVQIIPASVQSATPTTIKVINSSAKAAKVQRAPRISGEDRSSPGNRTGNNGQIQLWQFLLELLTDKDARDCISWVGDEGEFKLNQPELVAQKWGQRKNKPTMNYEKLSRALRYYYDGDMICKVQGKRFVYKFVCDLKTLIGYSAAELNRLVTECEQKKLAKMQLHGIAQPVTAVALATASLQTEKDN
Procedure, shortened: as §1

ERG = target: T4, ERG (Homo sapiens, UniProt P11308 1-479); settings: protein: recombinant; tags: N-terminal GST; dsDNA, one strand shown
T4 sequence: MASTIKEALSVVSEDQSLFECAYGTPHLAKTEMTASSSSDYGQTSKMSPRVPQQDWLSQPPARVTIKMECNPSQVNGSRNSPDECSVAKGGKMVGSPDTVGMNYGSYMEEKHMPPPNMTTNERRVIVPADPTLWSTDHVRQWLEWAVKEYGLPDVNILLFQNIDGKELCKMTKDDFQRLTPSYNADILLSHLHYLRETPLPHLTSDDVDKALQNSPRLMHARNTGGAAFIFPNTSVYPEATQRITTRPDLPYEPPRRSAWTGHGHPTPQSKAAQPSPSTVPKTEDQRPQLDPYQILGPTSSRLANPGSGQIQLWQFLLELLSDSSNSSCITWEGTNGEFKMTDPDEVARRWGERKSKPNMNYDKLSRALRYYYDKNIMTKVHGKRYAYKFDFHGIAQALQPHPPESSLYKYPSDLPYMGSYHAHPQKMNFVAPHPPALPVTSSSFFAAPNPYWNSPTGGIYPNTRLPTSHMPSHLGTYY
Procedure, shortened: as §1

ELF1 = ELF1 (Homo sapiens, UniProt P32519 1-619); settings: protein: recombinant; tags: N-terminal GST; dsDNA, one strand shown
Procedure, shortened: as §1

EHF = target: T5, EHF (Homo sapiens, UniProt Q9NZC4 1-300); settings: protein: recombinant; tags: N-terminal GST; dsDNA, one strand shown
T5 sequence: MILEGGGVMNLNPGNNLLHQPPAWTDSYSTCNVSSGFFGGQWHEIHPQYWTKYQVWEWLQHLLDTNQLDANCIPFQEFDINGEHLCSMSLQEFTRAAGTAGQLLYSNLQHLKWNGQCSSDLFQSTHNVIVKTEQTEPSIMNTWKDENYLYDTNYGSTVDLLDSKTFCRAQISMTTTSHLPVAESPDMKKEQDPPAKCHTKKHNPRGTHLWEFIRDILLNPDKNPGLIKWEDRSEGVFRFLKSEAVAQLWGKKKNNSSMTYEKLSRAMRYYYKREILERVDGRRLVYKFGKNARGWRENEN
Procedure, shortened: as §1

SPIB = SPIB (Homo sapiens, UniProt Q01892 1-262); settings: protein: recombinant; tags: N-terminal GST; dsDNA, one strand shown
Procedure, shortened: as §1

ELK3 = target: T6, ELK3 (Homo sapiens, UniProt P41970 1-407); settings: protein: recombinant; tags: N-terminal GST; dsDNA, one strand shown
T6 sequence: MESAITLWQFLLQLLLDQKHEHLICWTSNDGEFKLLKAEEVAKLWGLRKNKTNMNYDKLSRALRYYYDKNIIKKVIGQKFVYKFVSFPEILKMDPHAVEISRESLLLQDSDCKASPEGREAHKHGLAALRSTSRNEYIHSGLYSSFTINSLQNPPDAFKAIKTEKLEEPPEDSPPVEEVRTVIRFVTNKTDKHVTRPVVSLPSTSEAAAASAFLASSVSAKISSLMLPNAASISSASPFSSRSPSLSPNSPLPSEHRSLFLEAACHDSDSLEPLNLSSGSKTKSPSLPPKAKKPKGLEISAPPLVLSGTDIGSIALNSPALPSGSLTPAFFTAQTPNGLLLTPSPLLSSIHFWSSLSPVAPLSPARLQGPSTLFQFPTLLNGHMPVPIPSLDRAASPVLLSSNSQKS
Procedure, shortened: as §1

FEV = target: T7, FEV (Homo sapiens, UniProt Q99581 1-238); settings: protein: recombinant; tags: N-terminal GST; dsDNA, one strand shown
T7 sequence: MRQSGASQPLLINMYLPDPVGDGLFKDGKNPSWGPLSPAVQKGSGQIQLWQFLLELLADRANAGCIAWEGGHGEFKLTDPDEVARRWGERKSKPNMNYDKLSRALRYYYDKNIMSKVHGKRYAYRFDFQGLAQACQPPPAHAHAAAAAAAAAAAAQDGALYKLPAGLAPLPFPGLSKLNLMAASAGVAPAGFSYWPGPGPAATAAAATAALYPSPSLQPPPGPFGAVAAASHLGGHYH
Procedure, shortened: as §1

ETV5 = ETV5 (Homo sapiens, UniProt P41161 1-510); settings: protein: recombinant; tags: N-terminal GST; dsDNA, one strand shown
Procedure, shortened: as §1

HSF1 = HSF1 (Homo sapiens, UniProt Q00613 1-529); settings: protein: recombinant; tags: N-terminal GST; chain copies: 3; dsDNA, one strand shown
Procedure, shortened: as §1

SPIC = target: T8, SPIC (Homo sapiens, UniProt Q8N5J4 1-248); settings: protein: recombinant; tags: N-terminal GST; dsDNA, one strand shown
T8 sequence: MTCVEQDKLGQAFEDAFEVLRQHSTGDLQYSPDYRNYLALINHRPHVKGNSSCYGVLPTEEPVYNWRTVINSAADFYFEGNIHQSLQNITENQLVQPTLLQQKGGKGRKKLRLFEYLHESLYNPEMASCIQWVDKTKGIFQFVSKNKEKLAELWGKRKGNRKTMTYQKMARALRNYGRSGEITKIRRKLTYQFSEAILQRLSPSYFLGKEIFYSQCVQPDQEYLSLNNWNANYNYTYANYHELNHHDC
Procedure, shortened: as §1

ELF4 = ELF4 (Homo sapiens, UniProt Q99607 1-663); settings: protein: recombinant; tags: N-terminal GST; dsDNA, one strand shown
Procedure, shortened: as §1

ELK4 = target: T9, ELK4 (Homo sapiens, UniProt P28324-2 1-405); settings: protein: recombinant; tags: N-terminal GST; dsDNA, one strand shown
T9 sequence: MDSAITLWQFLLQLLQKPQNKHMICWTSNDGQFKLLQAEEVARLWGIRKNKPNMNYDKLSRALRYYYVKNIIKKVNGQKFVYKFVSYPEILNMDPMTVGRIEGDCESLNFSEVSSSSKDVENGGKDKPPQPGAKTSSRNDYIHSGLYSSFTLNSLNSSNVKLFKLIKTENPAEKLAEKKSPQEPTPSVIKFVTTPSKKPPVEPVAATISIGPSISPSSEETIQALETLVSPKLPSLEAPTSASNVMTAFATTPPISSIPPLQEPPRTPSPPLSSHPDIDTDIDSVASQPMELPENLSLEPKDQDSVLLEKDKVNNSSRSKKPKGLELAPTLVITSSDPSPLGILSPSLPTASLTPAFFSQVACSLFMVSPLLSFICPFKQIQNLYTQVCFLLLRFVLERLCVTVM
Procedure, shortened: as §1

ETV2 = target: T10, ETV2 (Homo sapiens, UniProt O00321 1-342); settings: protein: recombinant; tags: N-terminal GST; dsDNA, one strand shown
T10 sequence: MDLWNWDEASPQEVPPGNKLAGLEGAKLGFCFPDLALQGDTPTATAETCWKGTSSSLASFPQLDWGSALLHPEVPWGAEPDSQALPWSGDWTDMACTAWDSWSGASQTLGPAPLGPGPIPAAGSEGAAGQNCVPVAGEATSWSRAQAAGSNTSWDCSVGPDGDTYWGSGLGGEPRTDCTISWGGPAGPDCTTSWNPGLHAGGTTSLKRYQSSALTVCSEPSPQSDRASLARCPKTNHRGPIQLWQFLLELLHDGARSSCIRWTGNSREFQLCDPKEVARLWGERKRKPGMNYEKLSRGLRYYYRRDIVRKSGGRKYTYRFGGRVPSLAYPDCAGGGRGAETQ
Procedure, shortened: as §1

ELF3 = target: T11, ELF3 (Homo sapiens, UniProt P78545 1-371); settings: protein: recombinant; tags: N-terminal GST; dsDNA, one strand shown
T11 sequence: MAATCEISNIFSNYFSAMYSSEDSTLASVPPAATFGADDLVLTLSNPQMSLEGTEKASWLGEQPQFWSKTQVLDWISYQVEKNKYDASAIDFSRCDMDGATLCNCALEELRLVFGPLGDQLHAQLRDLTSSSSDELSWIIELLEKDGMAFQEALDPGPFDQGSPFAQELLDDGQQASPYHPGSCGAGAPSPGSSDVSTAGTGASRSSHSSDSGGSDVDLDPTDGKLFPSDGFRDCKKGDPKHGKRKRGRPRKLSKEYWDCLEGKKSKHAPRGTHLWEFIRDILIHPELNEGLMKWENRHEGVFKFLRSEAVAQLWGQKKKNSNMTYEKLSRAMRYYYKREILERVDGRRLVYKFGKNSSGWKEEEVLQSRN
Procedure, shortened: as §1

ETV1 = ETV1 (Homo sapiens, UniProt P50549 1-477); settings: protein: recombinant; tags: N-terminal GST; dsDNA, one strand shown
Procedure, shortened: as §1

Chain of SPIB (Q01892 whole entry): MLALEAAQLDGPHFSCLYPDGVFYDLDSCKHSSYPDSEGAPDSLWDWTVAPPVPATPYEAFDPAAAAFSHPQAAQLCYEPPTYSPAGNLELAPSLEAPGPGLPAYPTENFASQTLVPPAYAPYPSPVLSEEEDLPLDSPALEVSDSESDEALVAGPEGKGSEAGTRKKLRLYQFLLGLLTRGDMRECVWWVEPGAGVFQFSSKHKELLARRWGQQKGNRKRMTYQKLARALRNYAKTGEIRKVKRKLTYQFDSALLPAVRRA
Chain of ETV5 (P41161 whole entry): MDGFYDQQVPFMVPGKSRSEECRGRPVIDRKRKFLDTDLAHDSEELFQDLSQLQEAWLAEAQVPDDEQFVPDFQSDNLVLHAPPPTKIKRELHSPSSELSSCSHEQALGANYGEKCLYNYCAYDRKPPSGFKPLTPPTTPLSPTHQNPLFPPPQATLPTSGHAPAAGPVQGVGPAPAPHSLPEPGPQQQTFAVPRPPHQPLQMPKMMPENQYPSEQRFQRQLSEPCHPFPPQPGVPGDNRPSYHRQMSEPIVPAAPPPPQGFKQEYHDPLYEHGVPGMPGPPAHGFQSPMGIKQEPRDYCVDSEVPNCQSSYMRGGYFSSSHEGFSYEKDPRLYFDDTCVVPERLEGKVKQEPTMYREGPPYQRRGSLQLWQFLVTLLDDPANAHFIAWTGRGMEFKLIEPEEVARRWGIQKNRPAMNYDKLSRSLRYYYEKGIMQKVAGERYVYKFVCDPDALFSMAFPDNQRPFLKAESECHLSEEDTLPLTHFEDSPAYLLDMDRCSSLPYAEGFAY
Chain of ELF1 (P32519 whole entry): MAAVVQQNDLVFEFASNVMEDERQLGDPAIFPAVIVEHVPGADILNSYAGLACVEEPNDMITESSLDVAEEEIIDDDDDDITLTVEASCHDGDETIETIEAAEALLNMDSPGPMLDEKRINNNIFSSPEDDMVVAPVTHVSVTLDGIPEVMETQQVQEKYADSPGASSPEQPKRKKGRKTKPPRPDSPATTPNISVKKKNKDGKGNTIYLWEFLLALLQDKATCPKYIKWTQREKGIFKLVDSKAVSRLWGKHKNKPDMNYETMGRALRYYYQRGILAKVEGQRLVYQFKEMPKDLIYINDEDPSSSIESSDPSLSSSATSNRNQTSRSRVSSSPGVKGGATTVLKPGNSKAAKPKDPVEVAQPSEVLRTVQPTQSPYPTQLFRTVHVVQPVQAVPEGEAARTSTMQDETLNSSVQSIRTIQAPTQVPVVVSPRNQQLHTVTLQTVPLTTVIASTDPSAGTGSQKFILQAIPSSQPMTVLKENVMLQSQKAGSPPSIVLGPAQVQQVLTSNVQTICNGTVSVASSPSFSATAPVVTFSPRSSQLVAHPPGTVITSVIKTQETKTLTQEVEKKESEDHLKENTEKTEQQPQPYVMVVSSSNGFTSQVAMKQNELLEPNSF
Chain of ETV1 (P50549 whole entry): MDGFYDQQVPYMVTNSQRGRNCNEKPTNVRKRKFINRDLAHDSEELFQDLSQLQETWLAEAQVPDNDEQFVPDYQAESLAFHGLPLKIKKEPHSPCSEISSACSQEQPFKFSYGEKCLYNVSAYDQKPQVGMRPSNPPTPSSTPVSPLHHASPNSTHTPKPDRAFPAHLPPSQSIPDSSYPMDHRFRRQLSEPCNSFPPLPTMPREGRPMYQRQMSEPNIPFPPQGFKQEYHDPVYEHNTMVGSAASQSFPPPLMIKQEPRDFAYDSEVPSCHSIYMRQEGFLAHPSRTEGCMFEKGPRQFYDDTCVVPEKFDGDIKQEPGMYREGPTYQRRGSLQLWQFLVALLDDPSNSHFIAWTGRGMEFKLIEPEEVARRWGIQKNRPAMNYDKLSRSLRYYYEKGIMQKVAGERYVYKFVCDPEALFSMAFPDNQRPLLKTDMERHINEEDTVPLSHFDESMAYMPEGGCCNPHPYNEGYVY
Chain of HSF1 (Q00613 whole entry): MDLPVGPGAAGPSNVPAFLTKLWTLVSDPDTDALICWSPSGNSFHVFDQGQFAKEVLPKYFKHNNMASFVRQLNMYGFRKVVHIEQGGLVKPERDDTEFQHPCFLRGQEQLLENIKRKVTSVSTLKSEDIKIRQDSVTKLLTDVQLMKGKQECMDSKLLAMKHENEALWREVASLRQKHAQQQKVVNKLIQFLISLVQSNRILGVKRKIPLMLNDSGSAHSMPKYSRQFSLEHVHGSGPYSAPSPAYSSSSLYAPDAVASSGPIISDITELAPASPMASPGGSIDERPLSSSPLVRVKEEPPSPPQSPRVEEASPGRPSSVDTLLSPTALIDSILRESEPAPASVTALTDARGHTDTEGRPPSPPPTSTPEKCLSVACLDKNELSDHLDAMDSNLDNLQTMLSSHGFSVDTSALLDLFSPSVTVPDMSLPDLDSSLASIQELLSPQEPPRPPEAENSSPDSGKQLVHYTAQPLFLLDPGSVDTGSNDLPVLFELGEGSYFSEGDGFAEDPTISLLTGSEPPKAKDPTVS
Chain of ELF4 (Q99607 whole entry): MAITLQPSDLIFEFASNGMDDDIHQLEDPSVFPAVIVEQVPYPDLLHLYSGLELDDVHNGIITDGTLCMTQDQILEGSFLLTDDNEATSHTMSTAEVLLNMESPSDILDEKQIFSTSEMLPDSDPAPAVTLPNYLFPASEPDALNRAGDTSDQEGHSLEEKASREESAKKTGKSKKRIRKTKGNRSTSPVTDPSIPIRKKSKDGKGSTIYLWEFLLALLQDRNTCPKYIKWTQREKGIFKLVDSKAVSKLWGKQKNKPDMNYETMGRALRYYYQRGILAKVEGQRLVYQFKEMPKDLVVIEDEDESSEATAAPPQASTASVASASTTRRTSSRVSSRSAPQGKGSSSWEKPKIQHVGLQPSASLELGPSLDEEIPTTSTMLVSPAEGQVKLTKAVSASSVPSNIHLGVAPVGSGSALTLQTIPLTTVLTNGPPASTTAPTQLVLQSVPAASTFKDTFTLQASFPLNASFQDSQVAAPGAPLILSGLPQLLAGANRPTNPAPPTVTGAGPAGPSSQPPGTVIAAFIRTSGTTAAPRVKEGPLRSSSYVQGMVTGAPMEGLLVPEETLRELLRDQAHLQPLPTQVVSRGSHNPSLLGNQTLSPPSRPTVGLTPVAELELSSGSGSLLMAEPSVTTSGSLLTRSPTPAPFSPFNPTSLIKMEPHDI

For CAACGA, the binding signal (FLI1) was 1.05 fold enrichment (6-mer frequency, TF over GST control), the binding signal (ELK1) was 1.08 fold enrichment (6-mer frequency, TF over GST control) and the binding signal (GABPA) was 1.08 fold enrichment (6-mer frequency, TF over GST control). For the same sequence, the binding signal (ERG) was 1.07 fold enrichment (6-mer frequency, TF over GST control), the binding signal (ELF1) was 1.1 fold enrichment (6-mer frequency, TF over GST control) and the binding signal (EHF) was 1.01 fold enrichment (6-mer frequency, TF over GST control). The binding signal (SPIB) was 1.03 fold enrichment (6-mer frequency, TF over GST control), the binding signal (ELK3) was 1.09 fold enrichment (6-mer frequency, TF over GST control) and the binding signal (FEV) was 1.01 fold enrichment (6-mer frequency, TF over GST control). For the same sequence, the binding signal (ETV5) was 1.02 fold enrichment (6-mer frequency, TF over GST control), the binding signal (HSF1) was 1 fold enrichment (6-mer frequency, TF over GST control) and the binding signal (SPIC) was 1.1 fold enrichment (6-mer frequency, TF over GST control). For the same sequence, the binding signal (ELF4) was 1.1 fold enrichment (6-mer frequency, TF over GST control), the binding signal (ELK4) was 1.14 fold enrichment (6-mer frequency, TF over GST control) and the binding signal (ETV2) was 1.01 fold enrichment (6-mer frequency, TF over GST control). The binding signal (ELF3) was 1.08 fold enrichment (6-mer frequency, TF over GST control) and the binding signal (ETV1) was 1 fold enrichment (6-mer frequency, TF over GST control).
